Reference: PubChem BioAssay AID1159583 (ICCB-Longwood Screening Facility, Harvard Medical School, 2016)
Where “and” joins values, the source holds several entries; their conditions need not be identical. Equal entries are not always repeated. Hit rate of the full screen: of about 300,000 compounds, about 310 (0.1%) were called active. Cut-off read from the data, not from the text of the source: active = fluorescence inhibition mostly above about 23% (no sharp cut-off); inactive = mostly below about 17%. What follows is part of a selection rich in actives, with near analogues and random picks from the rest.

Assay: hypoxia reporter signal reduction in M. tuberculosis – fluorescence, absorbance growth readout, primary screen (AID 1159583)
Settings: M. tuberculosis hypoxia-regulated fluorescent reporter, stronger effect = higher value, concentration not given here; growth inhibition: measured here: M. tuberculosis growth (absorbance)

| Structure (SMILES) | fluorescence inhibition | growth inhibition |
| --- | --- | --- |
| C=CCn1c(SCC(=O)NC(=O)Cc2ccccc2)nc2ccccc2c1=O | 23.4% (active) | 56.9% |
| CCOC(=O)C1=C(N)n2c(sc(=Cc3ccncc3)c2=O)=C(C(=O)OCC)C1c1ccncc1 (centres undefined) | -2.3% (inactive) | -3.45% |
| CC(=O)C=C(C)NC(Cc1c[nH]c2ccccc12)C(=O)O (centres undefined) | -7.06% (inactive) | -3.51% |
| CCN1C(=O)C2C(c3ccc(-c4cccc(Cl)c4)cc3)N[C@@](C)(C(=O)OC)C2C1=O (some centres undefined) | 8.93% (inactive) | 17.5% |
| CC(C)(C)NS(=O)(=O)c1ccc(NC(=O)NC2CCCCC2)cc1 | 3.29% (inactive) | 2.76% |
| C=C1CCN(C(C)C(=O)NCc2ccc(OC)cc2)S(=O)(=O)c2ccccc21 (centres undefined) | 19.8% (inactive) | 12.8% |
| COc1ccc(-c2nn(-c3ccccc3)cc2C=NNC(=O)c2cccc(S(=O)(=O)Nc3ccccc3OC)c2)cc1 | 12.6% (inactive) | 0.139% |
| CC(C)C(NC(=O)c1ccccc1)C(=O)OCC(=O)N1CCCc2ccccc21 (centres undefined) | 6.63% (inactive) | 6.94% |
| C[C@@]12C(=O)N(Cc3ccco3)CC(=O)N1C1c3cc(Cl)ccc3OCC1C2c1ccccc1 (some centres undefined) | -6.06% (inactive) | 1.32% |
| COC(=O)c1ccc2[nH]c(C(C)O)c(C(C)O)c2c1 (centres undefined) | -12.5% (inactive) | 0.422% |
| O=C(NN=Cc1ccc2nccnc2c1)c1ccc(Br)cc1 | -2.27% (inactive) | -1.22% |
| COc1ccc(C(=O)NN=Cc2ccc(OC(=O)c3cccc4ccccc34)c([N+](=O)[O-])c2)cc1 | 8.45% (inactive) | 6.08% |
| CCc1ccc(C=NNC(=O)c2ccccn2)cc1 | 9.62% (inactive) | 15.4% |
| CCCCNC(=O)CN1C(=O)NC(Cc2ccccc2)(Cc2ccccc2)C1=O | 3.73% (inactive) | 16.6% |
| CC(=NNC(=O)c1cc2ccccc2cc1O)c1ccc2c(c1)OCO2 | -11.6% (inactive) | 0.0347% |
| C=C1CC(C(=O)NN=Cc2ccc(O)cc2)C1 | 2.24% (inactive) | 7.43% |
| COC(=O)C1=C(c2ccc(OC(F)(F)F)cc2)CC2CCC1N2C(=O)NCCOc1ccc(OC)cc1 (centres undefined) | 0.962% (inactive) | 6.26% |
| CC(=O)OCC1OC(CC=NOCC(O)C2OC3OC(C)(C)OC3C2O)C=CC1OC(C)=O (centres undefined) | 9.33% (inactive) | 7.61% |
| COc1ccccc1C=NNC(=O)c1ccc2c(c1)OCO2 | 14.7% (inactive) | 5.14% |
| CCOC(=O)C1C2COc3ccccc3C2N2C(=O)N(c3cccc(F)c3)C(=O)[C@@]12C (some centres undefined) | -2.44% (inactive) | 3.57% |
| Cc1ccc(C=NN(C)S(=O)(=O)c2ccc(C)cc2)cc1 | -1.94% (inactive) | -2.51% |

| Structure (SMILES) | fluorescence inhibition | growth inhibition |
| --- | --- | --- |
| COc1cc(C=NNC(=O)C(=O)NCc2cccnc2)cc(OC)c1OC | 11.1% (inactive) | 2.3% |
| CCN(CC)CCOc1ccc2c(c1)C(=NNC(=O)c1ccccn1)c1cc(OCCN(CC)CC)ccc1-2 | 46.2% (active) | 20.2% |
| Cc1ccccc1C1=N/C(=C/c2cccnc2)C(=O)O1 | -4.88% (inactive) | 6.23% |
| COc1ccc(C2CC=C(C(=O)O)C(c3ccccc3F)N2S(=O)(=O)c2ccc(C)cc2)cc1OC (centres undefined) | 19.4% (inactive) | 4.47% |
| CCOc1ccc(-c2cc(C)[n+](CCN(CC)CC)c(-c3ccc(OCC)cc3)c2)cc1 | 53.9% (active) | 33.9% |
| O=C(O)c1cc(C(=O)O)cc(-c2ccc(C=c3sc4nc5ccccc5n4c3=O)o2)c1 | 9.74% (inactive) | 9.98% |
| CC(C)CCn1c(=O)c(C(=O)NN=Cc2cccc(F)c2)c(O)c2ccccc21 | 5.09% (inactive) | 2.73% |
| CCOC(=O)C1=C(C)CC(=NNC(=O)c2ccccc2O)CC1 | 19.7% (inactive) | 25.6% |
| C=CCc1cccc(C=Nc2nc3ccccc3n2CC)c1O | 7.78% (inactive) | 3.33% |
| CCN(CC)c1ccc(C=NNS(=O)(=O)c2cccc([N+](=O)[O-])c2)cc1 | -5.38% (inactive) | 0.14% |
| Cc1sc2nc(C)n(N=Cc3ccc(O)cc3)c(=O)c2c1C | 8.51% (inactive) | 1.4% |
| COc1ccc(C=NN=C(N)c2nonc2N)cc1 | 10.3% (inactive) | 6.79% |
| Cc1cccc(C=NNC(=O)CN2CCCCCCC2)c1 | 2.65% (inactive) | 8.69% |
| O=C(CNC(=O)c1ccc2c(c1)OCCO2)NN=Cc1ccc(Cl)cc1 | -0.656% (inactive) | 8.25% |
| CC1CC2C3CCC4=CC(=O)C=C[C@]4(C)[C@@]3(F)C(O)C[C@]2(C)C1C(=O)CO (some centres undefined) | -3.35% (inactive) | 0.308% |
| O=C(CCCC(=O)NN=Cc1ccccc1C(=O)O)NN=Cc1ccccc1C(=O)O | 3.15% (inactive) | 3.53% |
| COc1ccc(C2CC(=O)C=C(c3ccc(Cl)cc3C)C2)cc1 (centres undefined) | 14.8% (inactive) | 2.62% |
| COc1ccc(C2C=CCN(S(C)(=O)=O)C(C)C(=O)N2Cc2ccc(F)cc2)cc1 (centres undefined) | 18% (inactive) | 13.9% |
| CC(=NNC(=S)NC1CCCCC1)c1ccc(OC(F)F)cc1OC(F)F | 2.47% (inactive) | 1.1% |
| CCOC(=O)C1C2COc3cc(OC)ccc3C2N2C(=O)N(c3ccc(Cl)cc3)C(=O)[C@]12C (some centres undefined) | -4.96% (inactive) and 1.79% (inactive) | 2.67% and 0.308% |
| CC(=NNC(=O)c1ccn(C)n1)c1cccc(NC(=O)c2ccncc2)c1 | -2.04% (inactive) | 6.06% |

| Structure (SMILES) | fluorescence inhibition | growth inhibition |
| --- | --- | --- |
| CC(=NNC(=O)c1cc(-c2cccnc2)nc2ccccc12)c1ccc(O)cc1O | 2.22% (inactive) | 2.87% |
| COc1cccc(CNC(=O)CN2C(=O)NC(Cc3ccccc3)(c3ccccc3)C2=O)c1 (centres undefined) | 26.4% (active) | 52.7% |
| COc1ccccc1C=NNC(=O)CCn1cnc2ccccc21 | 4.69% (inactive) | -0.174% |
| Cc1cc(SCC(=O)NN=Cc2ccccc2C(=O)O)c(C)cc1Br | 0.764% (inactive) | -1.84% |
| Cc1cc(C(=O)NN=Cc2cn[nH]c2-c2ccccc2)cs1 | -3.45% (inactive) | -1.59% |
| CCOc1cccc(C=NN2C(C)CCCC2C)c1O (centres undefined) | -2.33% (inactive) | -0.595% |
| CCOC(=O)C1C2COc3ccc(OC)cc3C2N2C(=O)c3cc(OC)ccc3NC(=O)[C@@]12C (some centres undefined) | -0.571% (inactive) | -0.925% |
| COc1ccc(CNC(=O)C2CC=CC3CCN(C4CC4)C(=O)C32)cc1 (centres undefined) | 19.3% (inactive) | 20.6% |
| O=C1N=C(N2CCOCC2)S/C1=C\C=C/c1ccccc1 | 16.7% (inactive) | 6.03% |
| CC(C)(C)OC(=O)NC(Cc1ccccc1)C(=O)NC(CO)C(O)C1CC1C(=O)NC1CC1 (centres undefined) | 14.6% (inactive) | 4.91% |
| CSc1nsc(NN=Cc2ccccc2)c1C#N | 1.35% (inactive) | 9.85% |
| CCOC(=O)c1cc(C)sc1N=CC1C(=O)CC(C)(C)CC1=O | 5.08% (inactive) | 4.24% |
| COc1ccc2c(c1)C1C(CO2)C(c2ccccc2)[C@]2(C)C(=O)Nc3cc(F)c(F)cc3C(=O)N12 (some centres undefined) | 12.4% (inactive) | 11.9% |
| CCCCN1C(N)=NCC1CCCCN (centres undefined) | 3.89% (inactive) | 4.01% |
| N#Cc1ccc(OCC(=O)NN=CC2CC=CCC2)cc1 (centres undefined) | 15.6% (inactive) | 1.47% |
| CC#CCN1c2ccccc2[C@]23CC(C(=O)OC)N(C(C)=O)C2=NC(C(=O)OC)=C(C(=O)OC)C13 (some centres undefined) | 21.5% (inactive) | 5.39% |
| CCOC(=O)C1=C(N)n2c(sc(=Cc3ccco3)c2=O)=C(C(=O)OC)C1c1ccco1 (centres undefined) | -1.95% (inactive) | -7.35% |
| CC(CC(O)(C=NO)c1ccccc1)=NO (centres undefined) | 10% (inactive) | 6.39% |
| COc1cc(C=NNC(=O)Cc2c[nH]c3ccccc23)cc(OC)c1OC | 1.09% (inactive) | 3.89% |
| O=[N+]([O-])c1ccc(Cl)cc1NN=Cc1ccncc1 | 6.88% (inactive) | -1.48% |
| COc1ccc(Cl)cc1C(=O)NN=Cc1ccc(N2CCOCC2)cc1 | -1.94% (inactive) | 6.35% |

| Structure (SMILES) | fluorescence inhibition | growth inhibition |
| --- | --- | --- |
| CCCCN=C1NC(=Cc2ccco2)C(=O)N1c1ccccc1 | 8.24% (inactive) | 10.9% |
| COc1ccc(-c2sc3ccccc3c2C=Cc2ccc(OC)c(OC)c2)cc1 | 17.3% (inactive) | 10% |
| O=C(CCCCCCCCC(=O)NN=Cc1ccco1)NN=Cc1ccco1 | -1.23% (inactive) | 5.53% |
| COc1cccc(C=NNC(=O)CSCC(=O)Nc2ccccc2)c1O | 0.94% (inactive) | 11.7% |
| CN1CCN(C(=O)C2=CC(c3ccccc3)CC(OCc3ccc(CO)cc3)O2)CC1 (centres undefined) | 10.4% (inactive) and -0.342% (inactive) | 12.8% and -5.24% |
| O=C(O)CC1c2cc(C(F)(F)F)ccc2S(=O)(=O)N1C1CCCCC1 (centres undefined) | 13.2% (inactive) | 14.6% |
| CC(=NNc1nc(C)cc(-c2ccccc2)n1)c1ccc(C)o1 | 5.64% (inactive) | 13.1% |
| C=CCn1c(SCc2ccc(C(=O)NCCO)cc2)nc2ccccc2c1=O | 9.54% (inactive) | 8.96% |
| Cc1ccc(NCC(=O)NN=Cc2ccc([N+](=O)[O-])o2)cc1 | -3.3% (inactive) | 3.65% |
| CC(=NNC(=O)c1c(C)nc2ccccn12)c1ccc(C(C)(C)C)cc1 | -2.47% (inactive) | 18.1% |
| CCN(CC)S(=O)(=O)c1ccc(NN=Cc2ccc(OC)c(OC)c2OC)nc1 | 6.7% (inactive) | 6.24% |
| COc1ccc(C2CC(=O)C=C(c3ccc(OC(F)(F)F)cc3)C2)cc1OC (centres undefined) | -7.53% (inactive) | 0.871% |
| CC(=NO)C(C)(C)Nc1cccc(F)c1 | -1.15% (inactive) | 4.49% |
| CCc1ccc(S(=O)(=O)NN=Cc2ccc3c(c2)OCO3)cc1 | 1.76% (inactive) | -2.08% |
| Nc1nonc1C(=O)NN=Cc1ccc([N+](=O)[O-])o1 | 52.4% (active) | 31.3% |
| COCCCN1C(=O)C(=O)C(=C(O)c2ccc(C)cc2)C1c1ccccc1 (centres undefined) | -3.99% (inactive) | -0.925% |
| O=C1CSC(=S)N1N=Cc1ccc(C(F)(F)F)cc1 | 17.6% (inactive) | 14.7% |
| O=C(NN=Cc1cccc([N+](=O)[O-])c1)c1ccc(CN2CCOCC2)cc1 | 4.86% (inactive) | 16.6% |
| C/C(C=NNC(=O)Cc1cccs1)=C\c1ccco1 | 8.51% (inactive) | 5.57% |
